Assay in all cases: NCI-60 one-dose screen, 48 h (100 = growth as untreated, 0 = no growth, -100 = all killed)
One assay relates to SR leukemia. Conditions: 10 µM unless noted.
A further assay relates to RPMI-8226 leukemia. Conditions: 10 µM unless noted.
The test system of a further assay is OVCAR-8 ovarian. Conditions: 10 µM unless noted.
A further assay deals with OVCAR-5 ovarian. Conditions: 10 µM unless noted.
The next assay concerns OVCAR-4 ovarian. Conditions: 10 µM unless noted.
The next assay has as its system SK-OV-3 ovarian. Conditions: 10 µM unless noted.
A further assay deals with IGROV1 ovarian. Conditions: 10 µM unless noted.
The next assay relates to OVCAR-3 ovarian. Conditions: 10 µM unless noted.
A further assay concerns HS 578T breast. Conditions: 10 µM.
In the next assay the test system is NCI/ADR-RES ovarian. Conditions: 10 µM unless noted.

About 83,000 compounds went through this panel and 20% of them were active in at least one assay; those are over-represented in the sample as a whole.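 For each line, cells grew in 96-well plates with the test compound present at a single concentration for 48 hours.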 Unmarked numbers belong to inactive results. The source made the active and inactive calls. The calls were made as follows: active = growth percent below 10; inactive = the rest.

In the case of `O=C(Nc1ccc(N=Nc2ccccc2)cc1)c1cccc2ccccc12`, the growth in the assay with SR leukemia was 23.3%; in the assay with RPMI-8226 leukemia, 66.1%; in the assay with OVCAR-8 ovarian, 78.7%; in the assay with OVCAR-5 ovarian it was 92.5%; in the assay on OVCAR-4 ovarian it was 75.8%; with SK-OV-3 ovarian, 64.5%. Moreover, the growth in the assay on IGROV1 ovarian was 80.4%; in the assay with OVCAR-3 ovarian it was 37.1%; with HS 578T breast it was 72.6%; in the assay on NCI/ADR-RES ovarian it was 49.3%.
`COc1cc2c(cc1OCCCCN1CCN(CC(=O)Nc3ccc(Cl)cc3C(=O)c3ccccc3Cl)CC1)N=CC1CCCN1C2=O` (stereo not given): the growth in the assay on SR leukemia was -66.7% (active); with RPMI-8226 leukemia it was -74% (active); in the assay on OVCAR-8 ovarian, -65.5% (active); in the assay on OVCAR-5 ovarian, -51.7% (active); in the assay on OVCAR-4 ovarian, -91.4% (active); in the assay with SK-OV-3 ovarian, -76% (active). Moreover, the growth was -88.2% (active) in the assay on IGROV1 ovarian, -94.6% (active) with OVCAR-3 ovarian, -66.4% (active) in the assay with HS 578T breast and 2.24% (active) in the assay with NCI/ADR-RES ovarian.
As to `Cc1nn(-c2nc3ccccc3[nH]2)c2c1C(c1ccc(OCc3ccc(F)cc3)cc1)CC(=O)N2` (stereo not given), the growth was 67.5% in the assay with SR leukemia; 76.3% in the assay on RPMI-8226 leukemia; 54% in the assay on OVCAR-8 ovarian; 98.5% in the assay on OVCAR-5 ovarian; 98.4% in the assay on OVCAR-4 ovarian; 49.1% with SK-OV-3 ovarian. The growth in the assay with IGROV1 ovarian was 54.6%; with OVCAR-3 ovarian, 51%; in the assay on HS 578T breast it was 39%; in the assay on NCI/ADR-RES ovarian, 65.9%.
Consider `CC1(O)CCC(Nc2cc(-c3ccc(C(F)(F)F)cc3)c(C#N)c3nc4ccccc4n23)CC1` (stereo not given), for which the growth with SR leukemia was 79.4%; in the assay on RPMI-8226 leukemia, 56.8%; in the assay on OVCAR-8 ovarian it was 78.3%; in the assay with OVCAR-5 ovarian it was 99%; in the assay with OVCAR-4 ovarian it was 55.2%; with SK-OV-3 ovarian it was 68.6%. Further, the growth is 79.3% in the assay with IGROV1 ovarian, 81.4% in the assay on OVCAR-3 ovarian, 74.4% in the assay on HS 578T breast and 61.8% in the assay on NCI/ADR-RES ovarian.
Turning to `CSC1=C(N)C(=O)c2[nH]cc(CO)c2C1=N`, the growth in the assay on SR leukemia was 6.06% (active); in the assay on RPMI-8226 leukemia, -32.9% (active); in the assay with OVCAR-8 ovarian, -62% (active); in the assay with OVCAR-5 ovarian, -76% (active); with OVCAR-4 ovarian, -95.7% (active); with SK-OV-3 ovarian, -94.4% (active). For the same compound, the growth was -62.5% (active) in the assay on IGROV1 ovarian, -74.8% (active) in the assay on OVCAR-3 ovarian, 5% (active) in the assay with HS 578T breast and -23% (active) in the assay on NCI/ADR-RES ovarian.
Turning to `CCOC(=O)C1=C(C)NC(=O)NC1c1cc(=O)oc2ccc(C)cc12` (stereo not given), the growth in the assay with SR leukemia was 97.1%; with RPMI-8226 leukemia, 97.5%; in the assay on OVCAR-8 ovarian, 102%; in the assay on OVCAR-5 ovarian it was 107%; in the assay on OVCAR-4 ovarian it was 106%; with SK-OV-3 ovarian it was 104%. The growth is 103% in the assay with IGROV1 ovarian, 110% in the assay with OVCAR-3 ovarian, 109% in the assay with HS 578T breast and 102% with NCI/ADR-RES ovarian.
`O=S1(=O)OC(c2cc(Cl)c(O)c(Br)c2)(c2cc(Cl)c(O)c(Br)c2)c2ccccc21`: the growth in the assay on SR leukemia was 92.4%; with RPMI-8226 leukemia it was 102%; in the assay with OVCAR-8 ovarian, 89.8%; in the assay on OVCAR-5 ovarian, 100%; in the assay with OVCAR-4 ovarian, 101%; with SK-OV-3 ovarian, 109%. The growth with IGROV1 ovarian was 95.6%; in the assay with OVCAR-3 ovarian, 115%; in the assay on HS 578T breast, 94.1%; with NCI/ADR-RES ovarian, 102%.
Take `NC(=O)N1N=C(c2ccc(Cl)cc2)CC1c1cn(-c2ccccc2)nc1-c1ccc(Cl)cc1` (stereo not given): the growth in the assay with SR leukemia was 67.3%; with RPMI-8226 leukemia, 70.9%; in the assay on OVCAR-8 ovarian, 36.8%; in the assay on OVCAR-5 ovarian, 94.6%; with OVCAR-4 ovarian it was 14%; with SK-OV-3 ovarian, 50.9%. For the same compound, the growth in the assay on IGROV1 ovarian was 68.8%; in the assay on OVCAR-3 ovarian, 78.1%; in the assay with HS 578T breast it was 50.8%; with NCI/ADR-RES ovarian it was 47.8%.
As for `CN(N)c1nc2sc3c(c2c(=O)[nH]1)CCCC3`, the growth was 104% in the assay on SR leukemia; 103% in the assay with RPMI-8226 leukemia; 102% with OVCAR-8 ovarian; 131% in the assay with OVCAR-5 ovarian; 103% in the assay with OVCAR-4 ovarian; 82.7% in the assay on SK-OV-3 ovarian. Besides, the growth in the assay on IGROV1 ovarian was 90.1%; in the assay on OVCAR-3 ovarian it was 99.7%; in the assay with HS 578T breast it was 94.6%; with NCI/ADR-RES ovarian, 104%.
Turning to `CCc1nc2cc(F)c(/C=C/C(=O)NO)cc2c(=O)n1CCc1ccccc1`, the growth in the assay on SR leukemia was 15.1%; with RPMI-8226 leukemia, 11%; with OVCAR-8 ovarian it was 11.6%; with OVCAR-5 ovarian, 23.6%; in the assay on OVCAR-4 ovarian, 15.4%; in the assay with SK-OV-3 ovarian, 1.17% (active). Besides, the growth with IGROV1 ovarian is 32.2%; in the assay on OVCAR-3 ovarian, 7.99% (active); in the assay on HS 578T breast, 43.3%; with NCI/ADR-RES ovarian, 2.43% (active).
Regarding `Cc1ccc(NC(=O)NC(=O)CSc2nc3ccccc3nc2C)cc1`, the growth is 45.8% in the assay on SR leukemia; 57.1% in the assay with RPMI-8226 leukemia; 72.4% with OVCAR-8 ovarian; 100% with OVCAR-5 ovarian; 23.3% in the assay with OVCAR-4 ovarian; 56.2% with SK-OV-3 ovarian. Besides, the growth is 72.2% in the assay with IGROV1 ovarian, 97.4% with OVCAR-3 ovarian, 97.6% in the assay on HS 578T breast and 40.6% in the assay on NCI/ADR-RES ovarian.
Regarding `Oc1ccc(C(c2ccc(O)cc2)C(Cl)(Cl)Cl)cc1`, the growth was 87.8% in the assay with SR leukemia; 83.4% in the assay on RPMI-8226 leukemia; 103% in the assay on OVCAR-8 ovarian; 88.5% with OVCAR-5 ovarian; 94.2% in the assay on OVCAR-4 ovarian; 118% in the assay with SK-OV-3 ovarian. Moreover, the growth in the assay with IGROV1 ovarian was 93%; in the assay with OVCAR-3 ovarian, 105%; with HS 578T breast, 88.3%; in the assay with NCI/ADR-RES ovarian it was 94.9%.
With `C=C1[C@@H](O)C[C@H]2C(C)(C)C[C@H](Cl)C[C@]2(C)[C@H]1C[C@H](O)[C@H]1CC(=O)NC1=O`, the growth is 7.18% (active) with SR leukemia; -0.0704% (active) in the assay with RPMI-8226 leukemia; -18% (active) in the assay on OVCAR-8 ovarian; -10.8% (active) with OVCAR-5 ovarian; -36.3% (active) in the assay with OVCAR-4 ovarian; -29.7% (active) with SK-OV-3 ovarian. Moreover, the growth in the assay on IGROV1 ovarian was -15.4% (active); with OVCAR-3 ovarian, -27.4% (active); in the assay with HS 578T breast, -15.7% (active); in the assay with NCI/ADR-RES ovarian, -2.98% (active).

For the origin of these results see PubChem BioAssay (NCI).
